# Measurements published in PubChem BioAssay AID434973 (Sanford-Burnham Center for Chemical Genomics, 2010).
# Out of some 330,000 compounds screened, about 4,900 (1.5%) were called active. Only a selection was taken, and actives are over-represented in it overall. Unmarked numbers belong to inactive results.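 Rule for the calls: active = inhibition above about 50% at the single test dose (limit read from the data); inactive = the rest.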 Non-standard residues stand in square brackets, D forms with d. Residues, ends and D or L forms follow the SMILES beside them. ξ: configuration not given here. *: point of attachment. Cbz = O=C(OCc1ccccc1)*; ξL = CC(C)CC(N)C(=O)O; ξP = O=C(O)C1CCCN1
# Target: Sentrin-specific protease 7 (Homo sapiens) (UniProt Q9BQF6)
# Assay: blockers of human SENP7 peptidase activity – biochemical, luminescence, uHTS, primary screen (AID 434973);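 note: plate controls were DMSO with enzyme for no effect and no enzyme buffer wells for full effect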
# Conditions: recombinant SENP7, Z-RLRGG-aminoluciferin luminescence, 40 min; at 5 µM; stronger effect = higher value
row,Compound,inhibition
1,CCN(C(=O)C1CCCN(c2nc(-c3ccc(OC)cc3)no2)C1)c1ccc(OC)cc1 (stereo not given),-0.167%
2,Cc1nc2ccc(C(=O)N/N=C/c3ccc(O)cc3)cc2[nH]1,0.319%
3,Clc1ccc(COn2c(-c3ccc(Cl)cc3Cl)nc3ncccc32)cc1,0.814%
4,Cc1ccsc1C(=O)OCC(=O)c1cc(C)n(CC2CCCO2)c1C (stereo not given),94.5% (active)
5,O=C(Nc1ccc(C2CC2(Cl)Cl)cc1)c1cccc([N+](=O)[O-])c1 (stereo not given),54.2% (active)
6,COc1cc(Cl)cc(C2NC(=O)NC(C)=C2C(=O)NCc2ccccc2)c1O (stereo not given),-4.23%
7,CCNC(=S)N1CCN(CCN=CC2=C(O)CC(C)(C)CC2=O)CC1,-0.44%
8,Brc1ccc(-c2noc(-c3ccccc3)n2)o1,88.5% (active)
9,Cc1cc(=O)[nH]c(N/N=C/c2ccc3c(c2)OCCO3)n1,6.15%
10,COCC(C)n1c(SCC(=O)NC2CCCCC2C)nc2ccccc2c1=O (stereo not given),-6.63%
11,COc1ccc(CCNC(=O)C(=O)NCC2CCNCC2)cc1OC,2.84%
12,Cc1nc(NC(=O)c2ccc3c(c2)OCCO3)ccc1Br,87.2% (active)
13,O=C(NCc1cccnc1)C(=O)Nc1nc(-c2ccccc2)cs1,3.71%
14,CC(C)CC(NC(=O)C1CCCN1C(=O)[C@@H](C)NC(=O)OCc1ccccc1)C(=O)NCC(N)=O (stereo not given in full) (Cbz-[dA][ξP][ξL]G-NH2),8.74%
15,CN(c1ccccc1)S(=O)(=O)c1ccc(Cl)c(C(=O)OCC(=O)N2CCOCC2)c1,3.02%
16,O=c1c2cc(-c3ccccc3)sc2nc2n1N=C(c1cccs1)CS2,74.3% (active)
17,CC(OC(=O)c1cc2ccccc2[nH]1)C(=O)N(C)c1ccccc1 (stereo not given),-10.4%
18,CCN(CC)CCn1c2c(c(SCC(=O)Nc3nc4ccccc4s3)nc1=O)CCCC2,4.47%
19,O=C(O)/C=C/c1ccc2c(c1)OCCO2,2.14%
20,Nc1nc(SCc2cccc(Br)c2)n[nH]1,0.492%
21,O=C(COC(=O)c1c2c(nc3ccccc13)CCCC2)c1ccc(Br)s1,14.3%
22,Cc1nc(-c2ccccc2)sc1C1(C)CC(c2cccnc2)=NO1 (stereo not given),-12.6%
23,O=C1c2ccccc2NC(c2ccccn2)N1NS(=O)(=O)c1ccccc1 (stereo not given),0.965%

row,Compound,inhibition
1,CCCCc1cc(=O)oc2cc(C)cc(OCc3nn[nH]n3)c12,1.78%
2,CC(C)n1cnc2c(NCc3ccccc3)cc(OCC3CCN(C)CC3)cc21,52.7% (active)
3,Cc1cc(NC(=O)C(C)N2C(=O)c3ccccc3S2(=O)=O)no1 (stereo not given),3.21%
4,CC(OC(=O)CN1C(=O)c2ccccc2C1=O)C(=O)c1ccccc1 (stereo not given),5.15%
5,COc1ccc(C2CC(=O)C=C(NCC3CCCO3)C2)cc1 (stereo not given),5.59%
6,O=C(Nc1ccn(Cc2ccccc2)n1)c1n[nH]c([N+](=O)[O-])c1Cl,93.9% (active)
7,CCN(CC(=O)Nc1ccccc1C(F)(F)F)C(=O)C1CCN(C(=O)Nc2ccccc2)CC1,3.1%
8,COc1ccc(S(=O)(=O)N2CCN(c3cnccn3)CC2)cc1,4.46%
9,Cc1ccc(Nc2ncnc3c2cnn3C)c(C)c1,-0.763%
10,COc1ccc(-c2cn3ccc(C)cc3n2)cc1,98.1% (active)
11,Cc1ncc(CO)c(/C=N/NC(=O)c2cccc(S(=O)(=O)N3CCCC3)c2)c1O,-7.56%
12,C=CCOc1ccc(/C=C2\SC(=S)N(CCC(=O)O)C2=O)cc1,98.9% (active)
13,COc1ccc(NC(=O)NN2CCN(C)CC2)c(OC)c1,0.214%
14,COc1ccc(C(=O)N2CCN(c3ncccn3)CC2)cc1S(=O)(=O)N1CCOCC1,0.314%
15,C/C(=N\NC(=O)c1ccoc1C)c1ccccc1O,51.5% (active)
16,COc1ccc2nc(Nc3nc4cc5c(cc4s3)OCCO5)sc2c1,52.6% (active)
17,CCOc1cc(/C=N/NC(=O)c2cc(-c3ccccc3)nc3ccccc23)ccc1O,-1.26%
18,CC(=O)N1c2ccc(S(=O)(=O)N3CCCC(C(=O)Nc4ccc(C)cc4C)C3)cc2CC1C (stereo not given),7.52%
19,S=c1[nH]nc(-c2cc(-c3ccccc3)n[nH]2)n1/N=C/c1c2ccccc2cc2ccccc12,-9.51%
20,COc1cc(SC)ccc1C(=O)Nc1nc(C)cs1,101% (active)
21,CCN(CC)S(=O)(=O)c1ccc(-c2cn3ccc(C)cc3n2)cc1,10.3%
22,COc1ccccc1NC(=O)c1ccc2nc(N3C(=O)CCC3=O)sc2c1,-10.2%
23,Cc1ccc(NC(=O)c2cc(-c3ccccc3O)n[nH]2)cc1C,-11.8%

row,Compound,inhibition
1,Cc1ccccc1Nc1scc(-c2ccc(Br)cc2)[n+]1-c1ccccc1C,0.441%
2,O=c1c(-c2ccccc2)cnc2n1CCS2,4.7%
3,COc1ccc(CNC(=O)C2CCC(CNc3c(N4CCOCC4)c(=O)c3=O)CC2)cc1 (stereo not given),-10.4%
4,COc1ccc(NC(=O)NCc2ccc3c(c2)OCO3)c(OC)c1,6.56%
5,COc1cccc(NC(=O)CN(C)C(=O)c2ccccc2CCc2ccccc2)c1,-9.77%
6,Cc1[nH]n(-c2ccccc2)c(=O)c1N=Nc1ccccc1C(=O)N1CCCCC1,0.644%
7,O=C(COC(=O)c1ccc2ncsc2c1)Nc1ccc(Cl)cc1,-7.82%
8,O=C(O[C@H]1[C@H](Cc2ccccc2)NS(=O)(=O)[C@H]2C[C@@H]3C=C[C@]12O3)c1ccc([N+](=O)[O-])cc1,7.73%
9,O=C(c1ccccc1F)N(Cc1ccccc1)Cc1ccccc1,-9.2%
10,O=C(OC1CCOC1=O)c1ccc(-c2nc3ccccc3s2)s1 (stereo not given),96.8% (active)
11,CC1=C(C)CC(C(=O)NC(C)CCc2ccccc2)C(C(=O)O)C1 (stereo not given),4.76%
12,Cc1cnc(C(=O)OCC(=O)N2CCc3ccccc32)cn1,-1.46%
13,Cc1ccc2nc(N3CCN(C(=O)c4ccco4)CC3)sc2c1,-7.97%
14,COc1ccccc1CN(C)C(=O)c1cc2ccccc2o1,6.76%
15,COc1ccc(CNC(=O)COC(=O)c2c(C)nn(-c3ccccc3)c2C)cc1OC,4.03%
16,O=C1NC(Nc2nc3ccccc3s2)(C(F)(F)F)C(=O)N1C1CCCCC1 (stereo not given),6.04%
17,CC(=O)N1CCN(S(=O)(=O)c2c(F)cc(F)c(Cl)c2F)CC1,2.44%
18,COc1cccc2sc(Nc3nc(C)c(C(C)=O)s3)nc12,69.1% (active)
19,Cc1nc2ccccc2nc1N/N=C/c1ccc(O)cc1O,7.72%
20,COc1ccc(/C(C)=N/N2CCOCC2)c(O)c1,9.39%
21,O=C(c1ccco1)N1CCN(C(=O)c2cc(-c3ccccc3F)no2)CC1,4.1%
22,CN(C(=O)Nc1ccc(Cl)cc1)n1cnc2ccccc2c1=O,-9.71%
23,Cc1cc(C)n2nc(C(=O)Oc3ccc4c(c3)OCO4)nc2n1,4.97%

row,Compound,inhibition
1,O=C(Nc1ccc(N2CCOCC2)cc1)c1cccc(S(=O)(=O)N2CCOCC2)c1,8.65%
2,CC[N+]1(CC)CC2=Cc3ccccc3CC2C1 (stereo not given),5.4%
3,CC1CN(c2cc(=O)n(-c3cccc(Br)c3)c(=O)[nH]2)CC(C)O1 (stereo not given),4.5%
4,O=S(=O)(Nc1ccc2nc(N3CCOCC3)sc2c1)c1ccccc1,-7.76%
5,COc1cccc(C(=O)Nc2nnc(S(=O)(=O)N3CCOCC3)s2)c1,-5.71%
6,Cn1ncc(N2CCN(S(=O)(=O)c3ccc(Br)cc3)CC2)c(Cl)c1=O,-5.83%
7,COc1ccc(/C(C)=N\NC(=O)c2ccc(-c3ccccc3)cc2)c(F)c1,3.63%
8,CCN(CC)c1ccc(/C=N/NC(=O)CNC(=O)c2cccs2)cc1,2.87%
9,O=C(/C=C/c1ccco1)Nc1ccc(Oc2ccccc2)cc1,63.9% (active)
10,CC1CC(c2ccccc2)n2nc(NC(=O)c3cccs3)nc2N1 (stereo not given),-9.29%
11,O=C(Nc1ccc(S(=O)(=O)N2CCCCC2)cc1)C1CCN(C(=O)c2ccc(F)cc2)CC1,-13.9%
12,O=S(=O)(NCCS(=O)(=O)N1CCN(c2ccccc2)CC1)c1ccc(F)cc1,9.28%
13,Cc1ccc(-c2csc(NC3OC(=O)c4ccccc43)n2)cc1 (stereo not given),-11.5%
14,NC(=O)C1CCN(C(=O)c2ccc(F)c(S(=O)(=O)N3CCOCC3)c2)CC1,10.4%
15,COc1cc2ccccc2cc1C(=O)Nc1ccncc1,7.87%
16,CS(=O)(=O)N1CCN(C(=O)CSc2ccccc2)CC1,-0.93%
17,COCn1c(C(O)c2ccccc2)cc2ccccc21 (stereo not given),12.5%
18,COCCN(CCOC)c1nc(N)c2c(N)nc3c(c2c1C#N)CC(=O)N3Cc1ccc(Cl)cc1,58.9% (active)
19,CCC(CO)Oc1cc(NCc2ccccc2)c2ncn(C3CCCC3)c2c1 (stereo not given),8.26%
20,O=C(NCc1ccccn1)Nc1ccc(Cl)cc1,0.805%
21,COC(=O)C1=C(C)NC(=O)/C1=C/c1ccc(CNS(=O)(=O)c2ccc(C)cc2)o1,-2.86%
